Rango release inh – qHTS Assay for Inhibitors of RanGTP induced Rango (Ran-regulated importin-beta cargo) - Importin beta complex dissociation | Snurportin-1 (Homo sapiens) + GTP-binding nuclear protein Ran (Homo sapiens) + Importin … | Biochemical FRET Rango-importin beta, RanGTP-induced dissociation | Potency, µM (series often up to 46.1 µM), without a hit: top-dose activity change, negative = inhibition | 340,000 compounds, 0.071% hits; calls by dose curve; note: % of control where 0% means no effect; nearly all actives have a fitted effect of over 45% in size
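Two FRET readings bracket the reaction: one 5 min after compound meets Rango–importin beta, another 45 min after RanGTP-RCC1 (0.6 uM Ran, 0.2 uM RCC1, 2 mM GTP) is added. Only the second defines inhibition.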
TDP1 inh – qHTS Assay for Inhibitors of Tyrosyl-DNA Phosphodiesterase (TDP1); 350,000 compounds, 0.28% hits; recombinant TDP1, AlphaScreen DNA substrate cleavage; AID 485290, 2010; Tyrosyl-DNA phosphodiesterase 1 (Homo sapiens), Q9NUW8; Potency, µM (doses to about 130 µM), for the others: top-dose activity change, negative = inhibition, most hits filed as inhibitors; note: % is set by controls: 0 for no effect and ±100 for the full control effect; nearly all actives have a fitted effect of over 40% in size
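Recombinant human Tdp1 (E. coli-expressed, 1 nM final) preincubated with compounds 15 min at room temperature, then 5'-biotin/3'-phosphotyrosine-FITC DNA substrate (15 nM final) added for 5 min. AlphaScreen beads (10 ug/ml final) added 10 min; cleavage lowers signal.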
Rango-impB inh – qHTS Assay for Inhibitors of Rango (Ran-regulated importin-beta cargo) - Importin beta complex formation; Importin subunit beta-1 (Homo sapiens), Q14974; Rango CFP/YFP FRET sensor + importin beta, 45 min; Potency, µM (titrated, usually from 92.2 µM), without a hit: top-dose inhibition of complex formation; 340,000 compounds, 0.031% hits; calls by dose curve;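 note: 0% = DMSO wells and 100% = buffer wells lacking importin beta; nearly all actives have a fitted effect of over 15% in size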
Target sequence (Q14974 whole entry, looked up): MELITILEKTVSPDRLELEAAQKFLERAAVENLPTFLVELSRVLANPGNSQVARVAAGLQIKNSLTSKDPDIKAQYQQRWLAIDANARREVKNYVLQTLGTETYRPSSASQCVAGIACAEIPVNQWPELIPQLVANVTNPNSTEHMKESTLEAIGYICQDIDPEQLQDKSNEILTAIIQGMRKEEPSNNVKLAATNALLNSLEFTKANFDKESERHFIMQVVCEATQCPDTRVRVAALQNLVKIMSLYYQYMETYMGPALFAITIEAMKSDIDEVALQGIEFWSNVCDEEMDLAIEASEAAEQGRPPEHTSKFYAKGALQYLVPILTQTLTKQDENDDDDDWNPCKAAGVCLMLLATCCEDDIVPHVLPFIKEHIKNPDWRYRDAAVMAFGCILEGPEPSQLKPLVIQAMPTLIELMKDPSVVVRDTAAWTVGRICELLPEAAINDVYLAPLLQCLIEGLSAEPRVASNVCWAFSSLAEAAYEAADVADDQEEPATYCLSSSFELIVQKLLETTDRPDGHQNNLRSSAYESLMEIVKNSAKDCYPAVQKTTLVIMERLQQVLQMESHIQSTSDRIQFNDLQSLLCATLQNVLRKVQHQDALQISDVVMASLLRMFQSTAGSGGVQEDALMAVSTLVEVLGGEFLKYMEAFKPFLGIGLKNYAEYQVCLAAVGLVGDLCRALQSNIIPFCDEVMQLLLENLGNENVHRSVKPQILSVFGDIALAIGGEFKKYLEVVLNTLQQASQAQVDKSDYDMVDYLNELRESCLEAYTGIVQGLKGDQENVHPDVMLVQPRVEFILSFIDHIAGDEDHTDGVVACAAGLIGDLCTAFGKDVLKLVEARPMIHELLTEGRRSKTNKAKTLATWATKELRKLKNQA
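Inhibition scored from the CFP 486 nm/YFP 530 nm FRET ratio 45 min after adding 0.125 microM importin beta to 50 nM Rango biosensor preincubated 5 min with compound (room temperature, PBS with DTT, Tween-20, BSA). No-importin wells as positive control.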
12-LOX inh – Primary qHTS assay for inhibitors of human arachidonate 12S-lipoxygenase (ALOX12): Round 2; 580,000 compounds, 1.1% hits; AID 1671190, 2021; purified 12hLO, xylenol orange hydroperoxide absorbance; Potency, µM (doses to about 108 µM), for inactives: at the top dose activity change, negative = inhibition, hits mostly inhibitors; Polyunsaturated fatty acid lipoxygenase ALOX12 (Homo sapiens), P18054; note: % is set by controls: 0 for no effect and ±100 for the full control effect
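Hydroperoxide product was detected by ferrous iron/xylenol orange as the 573 to 405 nm absorbance ratio. Arachidonic acid at 40 uM (final) was turned over for 30 min at room temperature by 150 nM human 12hLO, pH 7.0 Hepes buffer, after 15 min compound preincubation.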
ClpP mod – qHTS Assay for Activators of ClpP. purified B. subtilis ClpP, FRET peptide cleavage, 20 min. AID 651965, 2013. ATP-dependent Clp protease proteolytic subunit (Bacillus subtilis (strain 168)), P80244. 340,000 compounds, 1.9% hits. Potency, µM (titrated, usually from 57.5 µM), inactives show at the top dose activity change, negative = active; active = well fitted falling curve with a large enough effect; inconclusive = small, poorly fitted or top-dose-only effect; inactive = no such curve, though single readings can be large or run the other way; note: the source files actives as falling curves though it sought activators and does not explain the sign; nearly all actives have a fitted effect of over 65% in size
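Buffer: 100 mM Tris/HCl pH8, 100 mM KCl, 0.05% low protease BSA, 2.5% glycerol, 0.01% Tween-20. ClpP 10 microg/mL final; 20 min RT; delta FRET normalized to ADEP and DMSO controls.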
TSG101-PTAP inh – qHTS Assay for Iinhibitors of HIV-1 Budding by Blocking the Interaction of PTAP/TSG101. Tumor susceptibility gene 101 protein (Homo sapiens), Q99816. Fluorescence polarization, FITC-PTAP peptide / Tsg101 binding. Potency, µM (top dose mostly 115 µM), for the others: at the highest dose activity change, negative = inhibition, actives largely listed as inhibitors. 340,000 tested, under 10 active; active = well fitted inhibition curve with a large enough effect in the main read-out, with a control signal flat, not every such curve was filed as active; inconclusive = small, poorly fitted or top-dose-only effect, or effect the other way, or a change in a side signal; inactive = no such curve, though single readings can be large or run the other way; note: % of control where 0% means no effect
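Steps: Tsg101 binding domain dispensed (10 uM final), compounds pinned in DMSO, FITC-labeled PTAP-motif peptide added (50 nM final); after 20 min binding at room temperature, polarization measured.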
Active calls of the source: *; ? = inconclusive; nt = no result shown; [ ] = dose if it differs, or a comment. In the library only some 2.4% were active in any assay of this set; here they are far more common. Unless noted, calls come from the whole dose curve; as a rule, active = well fitted curve in the direction sought with a large enough effect; inconclusive = small, poorly fitted or top-dose-only effect, or another doubt; inactive = no such curve, though single readings can be large; an effect the other way counts as inactive or inconclusive. Potency is the fitted concentration of half-maximal effect.

SMILES	Rango release inh	TDP1 inh	Rango-impB inh	12-LOX inh	ClpP mod	TSG101-PTAP inh
O=C(/C=C/c1ccco1)c1ccccc1	nt	nt	nt	16µM*	nt	nt
O=[N+]([O-])c1ccc(/C=N/Nc2cccc(Cl)c2)cc1	nt	nt	nt	3.2µM*	nt	nt
COc1cccc(C2NC(=S)NC3=C2CCc2ccccc23)c1 (configuration not stated)	15%	-3%	2%	?	12%	0%
Brc1c(CSc2nc3ccccc3s2)nc2ncccn12	37%	1%	4%	-15%	28µM*	0%
CSc1ccc(/C=C(\C(=O)O)c2ccc(S(=O)(=O)N3CCCC3)s2)cc1	-21%	28µM*	-8%	147%	-12%	-2%
Clc1ccccc1-c1nc(-n2ccnc2)c2ccccc2n1	nt	nt	nt	56µM*	nt	nt
COc1cc2c(cc1NC(=O)COC(=O)[C@@H](NC(=O)c1ccccc1F)C(C)C)oc1ccccc12	-13%	-3%	-1%	-28%	5.6µM*	-4%
Fc1ccc(N/N=C/c2cccnc2)c(F)c1	25%	7%	2%	-9%	0%	0%
CCC1CN(CCNC(=O)c2scc3c2OCCO3)Cc2cc(OC)ccc2O1 (configuration not stated)	nt	nt	nt	-5%	nt	nt
CCc1cc(=O)n(CC(=O)Nc2ccc(C(C)C)cc2)c(N2CCOCC2)n1	nt	nt	nt	3%	nt	nt
CC(C)CNC(=O)CSc1ccc(Cl)cc1	0%	4%	0%	151%	25µM*	2%
CCc1ccc(C(=O)c2cnc3ccc(OC)cc3c2N2CCOCC2)cc1	nt	nt	nt	28µM*	nt	nt
c1ccc(CC2=NOC3(CCN(C4CCCCC4)CC3)C2)cc1	nt	nt	nt	0%[6.33 µM]	nt	nt
COC(=O)c1ccc(COc2ccccc2/C=C/C(=O)c2ccc(Cl)cc2Cl)cc1	nt	nt	nt	-22%	nt	nt
Cc1[nH]c2ccccc2c1Cc1n[nH]c(=S)o1	-8%	3%	-1%	?	-7%	-4%
CSc1cccc(NC(=O)N(C)CC2CCOCC2)c1	nt	nt	nt	38%	nt	nt
O=C1NCCCc2[nH]c(-c3csc(-c4ccccc4)n3)nc21	nt	nt	nt	79%	nt	nt
FC(F)(F)c1nnc2sc(-c3ccncc3)nn12	13%	-6%	5%	-20%	0%	-5%
COc1ccc(-c2cc([C@H]3[C@@H]4C=CCC[C@@]4(C)C(=O)N3Cc3ccccc3)ccc2F)cc1OC	19%	5%	?	11µM*	-22%	-6%
CCOc1ccc(NC(=O)c2ccc(-c3ccccc3)s2)cc1	nt	3%	nt	?	-4%	nt
Cc1ccccc1NC(NC(=O)c1cccs1)C(Cl)(Cl)Cl (configuration not stated)	14%	-4%	2%	2%	25µM*	-2%
N=C1/C(=C\c2coc3ccccc3c2=O)C(=O)N=C2SC=CN12	?	nt	?	20µM*	3%	?
Cc1cc(=O)oc2cc(OCC(=O)NC(C)(C#N)C(C)C)ccc12 (configuration not stated)	nt	nt	nt	1%	nt	nt
CCCOc1ccccc1-c1nc2c([nH]1)c(=O)[nH]c(=O)n2C	?	7%	?	16%	32µM*	-8%
CCCNC(=O)NC(=O)CN1CCC(C)CC1	nt	nt	nt	-14%	nt	nt
SMILES	Rango release inh	TDP1 inh	Rango-impB inh	12-LOX inh	ClpP mod	TSG101-PTAP inh
O=C(NC1CCCC1)N1CCC2(CC1)N(c1ccccc1)C(=O)CS2=O (configuration not stated)	nt	nt	nt	43%	nt	nt
Nc1c(C(=O)NCC2CCCO2)c2nc3ccccc3nc2n1-c1ccccc1 (configuration not stated)	?	0%	?	96%	16µM*	-2%
COc1ccc(-c2ccc(SCC(=O)Nc3nccs3)nn2)cc1OC	1%	79µM*	5%	-4%	nt	-6%
CC(C)=CC(=O)NC(c1cccs1)C1CCCC1 (configuration not stated)	nt	nt	nt	36%	nt	nt
CC(=O)N(CCc1ccccc1)Cc1cc2cc(C)ccc2[nH]c1=O	13%	nt	0%	0%	?	4%
COc1cccc(NC(=O)CSc2nnc(-c3ccco3)c(-c3ccco3)n2)c1	2%	nt	-2%	-5%	nt	-8%
C=CCNC(=S)NS(=O)(=O)c1cccs1	-10%	0%	1%	1.1µM*	nt	-6%
COc1cccc(-c2nn(-c3ccccc3)cc2CO)c1	-23%	2%	-3%	11%	0%	-1%
Cc1ccc(-n2nc(CO)c(C(=O)NC(C)CCCc3ccccc3)n2)cc1 (configuration not stated)	nt	0%	nt	-12%	32µM*	nt
CC(=O)N1CCc2cc3nc(C)cc(C)c3cc21	5%	-4%	-3%	?	25µM*	1%
O=[N+]([O-])c1cccc(-c2noc3ccccc23)c1	nt	nt	nt	-2%	nt	nt
Cc1ccc(CNC(=S)Nc2ccccc2Cl)cc1	nt	nt	nt	45µM*	nt	nt
COc1ccc2nc(N3CCCC3)c(C#N)cc2c1	?	nt	?	?	-2%	?
CCCCn1c(=NC(=O)c2cccnc2)c(C(=O)OCC)cc2c(=O)n3ccccc3nc21	?	2%	?	0%	?	-3%

High-throughput results deposited in PubChem by National Center for Advancing Translational Sciences (NCATS).
